KCNH2 3.1 block: KCNH2 3.1 (human) potassium channel inhibition. U2OS KCNH2 3.1, thallium flux FluxOr; stronger effect = lower value. activity change, % (tested at about 1.8 µM). AID 720553. 0.95% of 340,000 active;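 active means maximum activity change below -70%; inconclusive means maximum activity change from -70% to -50%; inactive means maximum activity change above -50%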;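 further: thallium influx rate constant from kinetic fluorescence after stimulation buffer; on the % scale 0 is the no-effect control and ±100 the full control effect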
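Thallium flux via FluxOr fluorescence (Red40 quencher, 45 min loading) in U2OS cells virally expressing the KCNH2 3.1 isoform (1.77 x 10^8 /mL virus, overnight at 37 C). Rate constants from 2-min kinetic reads post-stimulation, normalised to positive and negative controls.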
12-LOX inh: blocks human arachidonate 12S-lipoxygenase. purified 12hLO, xylenol orange hydroperoxide absorbance. Potency, µM (highest dose often 108 µM), without a hit: top-dose activity change, negative = inhibition, usual class: inhibitors. 1.1% of 580,000 active. AID 1671190; further: potency means the concentration at half of the fitted maximal effect; on the % scale 0 is the no-effect control and ±100 the full control effect
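Purified human 12hLO (150 nM final) in 25 mM Hepes, 0.01% Triton X-100, pH 7.0 was preincubated 15 min at room temperature with compound. Then 40 uM arachidonic acid was added, 30 min. Hydroperoxide was read by Fe-XO absorbance ratio 573/405 nm.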
KCNH2 WT inh: blocks the wildtype human KCNH2 potassium channel. activity change, % at 1.84 µM. 0.37% of 340,000 active. U2OS, BacMam KCNH2, thallium flux FluxOr; stronger effect = lower value. Q12809;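 active means maximum activity change below -70%; inconclusive means maximum activity change between -70% and -50%; inactive means maximum activity change above -50%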; further: on the % scale 0 is the no-effect control and ±100 the full control effect
Target sequence (Q12809 whole entry, looked up): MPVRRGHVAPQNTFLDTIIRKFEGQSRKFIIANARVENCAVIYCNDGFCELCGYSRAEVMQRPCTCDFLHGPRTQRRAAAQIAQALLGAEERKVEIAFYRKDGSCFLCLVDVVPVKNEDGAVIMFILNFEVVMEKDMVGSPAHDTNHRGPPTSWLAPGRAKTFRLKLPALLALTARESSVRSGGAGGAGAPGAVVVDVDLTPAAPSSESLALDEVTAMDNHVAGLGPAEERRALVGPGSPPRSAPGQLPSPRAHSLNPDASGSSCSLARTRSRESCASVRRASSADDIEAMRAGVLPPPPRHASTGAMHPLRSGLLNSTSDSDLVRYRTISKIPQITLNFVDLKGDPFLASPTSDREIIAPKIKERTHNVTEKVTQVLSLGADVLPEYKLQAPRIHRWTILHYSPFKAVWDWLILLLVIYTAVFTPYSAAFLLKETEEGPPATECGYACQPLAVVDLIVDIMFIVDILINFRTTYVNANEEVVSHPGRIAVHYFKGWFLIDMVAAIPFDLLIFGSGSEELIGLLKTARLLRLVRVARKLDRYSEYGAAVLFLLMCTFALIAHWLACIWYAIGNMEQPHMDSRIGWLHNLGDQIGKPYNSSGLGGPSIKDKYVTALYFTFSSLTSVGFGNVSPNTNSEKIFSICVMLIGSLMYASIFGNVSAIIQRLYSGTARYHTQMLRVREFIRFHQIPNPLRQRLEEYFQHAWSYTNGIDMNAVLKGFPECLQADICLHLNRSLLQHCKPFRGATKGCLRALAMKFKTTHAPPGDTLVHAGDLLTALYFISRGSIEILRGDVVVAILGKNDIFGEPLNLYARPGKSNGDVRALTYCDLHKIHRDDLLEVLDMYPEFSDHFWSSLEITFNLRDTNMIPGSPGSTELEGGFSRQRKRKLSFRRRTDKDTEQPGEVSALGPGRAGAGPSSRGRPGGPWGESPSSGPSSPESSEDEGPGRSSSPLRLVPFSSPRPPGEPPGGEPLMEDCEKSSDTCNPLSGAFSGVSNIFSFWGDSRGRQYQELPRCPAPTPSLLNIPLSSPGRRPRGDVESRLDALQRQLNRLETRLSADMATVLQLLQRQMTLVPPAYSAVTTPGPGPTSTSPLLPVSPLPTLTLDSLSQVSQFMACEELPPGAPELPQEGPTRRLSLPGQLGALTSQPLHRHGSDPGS
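U2OS cells were transduced with wild-type KCNH2 virus (2.03 x 10^8 / mL) for 4 h at room temperature, then cultured overnight at 37 C. Thallium flux was read with FluxOr dye. Rate constants were normalized to DMSO controls.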
A-T KAP1 phos: potential ataxia-telangiectasia treatments restoring KAP-1 phosphorylation; Potency, µM (doses to about 57.5 µM), inactives show at the top dose activation, actives largely listed as activators; 0.19% of 320,000 active; F2112 A-T fibroblasts, KAP-1 phosphorylation AlphaLISA; neocarzinostatin DNA damage 30 min before lysis; further: potency means the concentration at half of the fitted maximal effect; % of control where 0% means no effect; nearly all actives have a fitted effect of over 45% in size
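ATM-like activity read as KAP-1 phosphorylation via AlphaLISA donor/acceptor antibody pairs after lysis and 6 hr at 25C. Cells were ATM-null patient fibroblasts (F2112, hTERT), dosed 60 min, then exposed to the DSB inducer NCS for 30 min.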
The depositor's hits bear a star; i = inactive; u = inconclusive; x = not tested or not shown; ! = not confirmed by another sample; [ ] = another dose, or the depositor's remark. Most compounds without a hit are left out; they make up all but 1.8% or so of the library. Unless noted, the call rests on the fitted dose curve; in most records, active means well fitted curve in the direction sought with a large enough effect; inconclusive means small, poorly fitted or top-dose-only effect, or another doubt; inactive means no such curve, though single readings can be large; an effect the other way counts as inactive or inconclusive.

SMILES	KCNH2 3.1 block	12-LOX inh	KCNH2 WT inh	A-T KAP1 phos
CCn1c2c(c3cc(Br)ccc31)CCC/C2=N\O	17	u	21	x
O=C(O)CCCCCNC(=O)c1cccc(Br)c1	-3	0%	3	-13%
O=C(CN1C(=O)NC(c2ccc(Cl)cc2)C2=C1COC2=O)Nc1cccc(Br)c1 (stereo unspecified)	x	10µM*	x	x
COc1ccc(-n2nnnc2SCC(=O)c2ccc(O)c(O)c2)cc1	17	4.5µM*	-9	-13%
O=C(c1ccc(C(F)(F)F)cc1)N1CCc2nc(-c3ccccc3)nc(-c3ccc(Cl)cc3)c2C1	x	-5%	x	x
CC(C)Cn1c(C23CC4CC(CC(C4)C2)C3)n[nH]c1=S	-5	28µM*	5	11%
CC(=O)c1c(N2CCN(c3ccccn3)CC2)nc(=S)n(-c2ccccc2)c1C	-13	u	i	-7%
Cc1ccc(SCC(=O)NC(C)(C#N)C2CC2)c(C)c1 (stereo unspecified)	x	35µM*	x	x
COc1cc(NC(=S)Nc2ccccn2)cc(OC)c1OC	5	u	-3	3%
CCCc1nc2ccc(C(=O)OC)cn2c1Cc1ccc(C)cc1	x	10µM*	x	x
CCCCC1CCC(C(=O)OC(C)C(=O)Nc2ccc(NC(C)=O)cc2)CC1 (stereo unspecified)	4	40µM*	-11	-1%
Cc1ccc(C2NC(=O)N(CC(=O)Nc3ccc4c(c3)OCCO4)C3=C2C(=O)OC3)cc1 (stereo unspecified)	x	20%	x	x
CCCC(C(=O)Nc1c(C)cccc1C)N1C(=O)C(=O)c2ccccc21 (stereo unspecified)	x	6.3µM*	x	x
Cc1nn2c(c1-c1ccccc1C(C)C)N(CCC(C)C)CCC2	x	50µM*	x	x
O=C(NCc1ccccc1)c1onc(CSc2ccc(F)cc2)c1C(=O)NCCCN1CCOCC1	-81*	4%	u	2%
Cc1nc(CCCNC(=O)[C@H]2CNC[C@@H](C(=O)N3CCOCC3)C2)sc1C	x	10%	x	x
Cc1cnc(-c2cccnc2)n1CC1CCN(S(=O)(=O)Cc2ccccc2)CC1	x	41%	x	x
Cc1ccc(N2CCN(/N=C/c3c(C)nn(-c4ccccc4)c3Cl)CC2)cc1	-90*	-2%	x	-2%
COc1ccccc1C(CC(=O)NCCc1ccccc1)c1c[nH]c2ccccc12 (stereo unspecified)	x	-3%	x	x
Clc1ccccc1Cn1nnc(-c2ccccc2)n1	-12	-4%	9	22µM*
Cc1ccc(C2(CCN)CCOC(C(C)C)C2)cc1 (stereo unspecified)	-7	-9%	-11	-1%
O=C(NCCC1=CCCCC1)C1CCN(S(=O)(=O)N2CCOCC2)CC1	-71*	2%	8	0%
S=C(NCCSCc1c(Cl)cccc1Cl)Nc1ccccc1	-14	35µM*	-14	9%
Cc1ccc(OC2(C(=O)NC(C)c3cn4ncsc4n3)CCNCC2)cc1 (stereo unspecified)	x	14µM*	x	x
Cc1c(O)nc(SC2CC(=O)N(c3ccccc3)C2=O)[nH]c1=O (stereo unspecified)	-1	u	-1	x
SMILES	KCNH2 3.1 block	12-LOX inh	KCNH2 WT inh	A-T KAP1 phos
COc1ccc(N/C=C2\CCOC2=O)cc1	8	-16%	-8	-1%
COC(=O)C1CCN(Cc2cc(=O)oc3ccc(Cl)cc23)CC1	x	16µM*	x	x
O=C1NC2(CCC3(CC2)OCCO3)NN1c1ccccc1	0	u	-5	5%
NC(=S)N/N=C1/CCSc2ccc3ccccc3c21	9	20µM*	0	-1%
COCCNC(=O)C(c1ccccc1)N(C(=O)Cn1nnc2ccccc21)c1cccnc1 (stereo unspecified)	-26	-3%	-197*	7%
CCOC(=O)C(C)Oc1ccc2cc(-c3ccc(Cl)cc3)c(=O)oc2c1 (stereo unspecified)	x	-41%	x	x
O=C(Cc1n[nH]c(=O)c2ccccc12)NCc1ccccc1CN1CCCCC1	x	-1%	x	x
O=C(Cc1n[nH]c(=O)c2ccccc12)NCC(=O)N1CCN(c2ccccc2)CC1	x	11µM*	x	x
Cc1cccc(NC(=O)c2ccc(NCCc3ccccc3)c([N+](=O)[O-])c2)c1	-189*	-5%	-16	-1%
O=C(NC(c1ccccc1)c1ccccc1)c1cc(=O)c2ccccc2o1	x	12%	x	x
COc1ccccc1C1CCN(Cc2ccc3ccccc3c2)CC1	-188*	14µM*	-209*	0%
O=C(CSc1nc2ccccc2nc1N1CCCC1)Nc1ccc(Cl)cc1	-6	-6%	-5	15%
O=C(NC(=O)c1c(F)cccc1F)Nc1ccccc1SC(F)F	-25	0%	-14	10µM*
Cc1ccc(Nc2nc(N)nc(CN3CCN(C)CC3)n2)cc1C	x	x	x	2%
CCC(C)Sc1cccc(-c2nc3ccc(C)cn3c2NC2CCCCC2)c1 (stereo unspecified)	-25	u	-6	25µM*
CCOC(=O)c1ccc(N2C(=O)c3cccc4c(C(=O)O)ccc(c34)C2=O)cc1	2	16µM*	3	0%
Cc1ccc(-n2c(O)c(C=Nc3ccccc3-c3n[nH]c(=S)[nH]c3=O)c3ccccc3c2=O)c(C)c1	3	16µM*	9	-2%
CCn1c(C)c(C(=O)O)c2cc(OC)c3ccccc3c21	-16	35%	-8	10µM*
COCCc1noc(C2CNC2)n1	x	41%	x	x
O=C(c1ccco1)N1CCN(S(=O)(=O)c2ccc(Br)cc2)CC1	-4	-2%	-5	1%
Cc1ccc(S(=O)(=O)c2c(N)n(Cc3ccco3)c3nc4ccccc4nc23)cc1	-32	u	7	32µM*
Cc1ccc(C(=O)Nc2ncn(CC(=O)NCc3ccccc3)n2)cc1	x	-3%	x	x
c1ccc(CSc2ccc(Oc3ccc(SCc4ccccc4)cc3)cc2)cc1	x	-5%	x	x
CCCCCCCCN1C(=O)[C@H](CC(=O)NCc2cccs2)C[C@@]2(C(=O)OC)CC(C)(C)CC=C12	x	5%	x	x
Cc1ccc(NS(=O)(=O)c2ccc(Cl)c(NC(=S)NC(=O)C3CCCCC3)c2)cc1Cl	7	13µM*	-3	-10%
SMILES	KCNH2 3.1 block	12-LOX inh	KCNH2 WT inh	A-T KAP1 phos
Oc1ccc(-n2nnnc2SCc2ncc(-c3ccc(Cl)cc3)o2)cc1	x	32µM*	x	x
NC(=O)COC(=O)CC(c1ccccc1)c1ccccc1	-94*	4%	8	-3%
O=S(=O)(Nc1c(S(=O)(=O)c2ccccc2)c2nc3ccccc3nc2n1C1CCCCC1)c1ccccc1	-18	40µM*	-17	8%
CNc1nccc(N2CCC(CC(=O)NCc3ccncc3)CC2)n1	x	-9%	x	x
Cc1ccc(Cn2nnnc2CN2CCC(c3nc4ccc(Cl)cc4[nH]3)CC2)cc1	-88*	-23%	-2	13%
Fc1ccc(Nc2c3c(nc4ccccc24)CCC3)cc1	-91*	-8%	3	-4%
CC1CCCCC1NC(=O)COC(=O)c1c2c(nc3ccccc13)/C(=C/c1ccco1)CC2 (stereo unspecified)	-5	u	0	9%
O=C(CN1C(=O)NC(c2ccccc2)(c2ccccc2)C1=O)N1CCN(c2ccc(F)cc2)CC1	u	-11%	13	-3%
C[C@@]12C(=O)Nc3ccc(Br)cc3C(=O)N1[C@H]1c3cc(Cl)ccc3OC[C@@H]1[C@@H]2c1ccccc1	-74*	x	-3	15%
OC(CNCCc1ccc(C(F)(F)F)cc1)COC(c1ccccc1)c1ccccc1 (stereo unspecified)	-74*	14µM*	x	11%
CCOC(=O)N1CCC(N2CCN(c3cc(C)ccc3C)CC2)CC1	5	6.3µM*	29	x
CN1CCC(OC2CCN(C(=O)CC3CCCC3)CC2)CC1	x	36%	x	x
Cc1ccc(C)c(NC(=O)Cn2c(-n3nc(C)cc3C)nc(-c3ccccc3)cc2=O)c1	x	0%	x	x
Cc1ccc(NC(=O)CC(O)(c2nccn2C)C(F)(F)F)cc1C (stereo unspecified)	x	28%	x	x
